Bioassay records as filed in PubChem BioAssay.
Rows were chosen to be rich in hits. Some 3.1% of all compounds tested hit in one or more screens of this group.
Tau FP inhib = blocks human tau fibril formation measured by polarization | P10636 | K18 P301L tau heparin fibrillization, Alexa594 FP, 6 h | Potency, µM (doses to about 57.7 µM), without a hit: top-dose activity, negative = inhibition, hits mostly inhibitors | hit rate 0.39% among 280,000 | AID 1468; also: nearly all actives have a fitted effect of over 55% in size
Target sequence (P10636 561-689 P618L limits assumed): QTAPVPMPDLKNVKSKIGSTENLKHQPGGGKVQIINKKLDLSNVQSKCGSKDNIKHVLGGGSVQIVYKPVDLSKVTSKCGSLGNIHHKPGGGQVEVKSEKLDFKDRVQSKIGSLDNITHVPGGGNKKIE
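Read-out: fluorescence polarization of Alexa 594-labeled tau (0.24 uM), 555 nm excitation, 632 nm emission. Mixtures held 15 uM unlabeled K18 P301L, compound and 20 uM heparin, pH 7 acetate buffer, incubated 6 hr at 37 C.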
Tau fluor cs = counter-screen for tau fibril formation inhibitors | tau K18 P301L Alexa594 fluorescence, heparin fibrillization | Potency, µM (highest dose often 57.7 µM), without a hit: at the top dose activity change, negative = decrease | hit rate 0.93% among 280,000 | AID 1463; also: nearly all actives have a fitted effect of over 55% in size
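Human tau K18 P301L (15 uM unlabeled, 0.24 uM Alexa 594-labeled) in 100 mM sodium acetate pH 7 with 20 uM heparin, 6 hr at 37 C. ThT 30 uM added, 1 hr ambient; Alexa 594 FP and total fluorescence read at 555/632 nm.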
Tau fibril ThT = blocks human tau fibril formation measured by thioflavin T. P10636. AID 1460. Potency, µM (titrated, usually from 57.4 µM), without a hit: at the top dose activity, negative = inhibition, actives largely listed as inhibitors. recombinant tau K18 P301L (four-repeat tau fragment), heparin-induced fibrillization, ThT fluorescence. hit rate 2.1% among 270,000; also: nearly all actives have a fitted effect of over 55% in size
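Heparin-induced (20 uM) aggregation of recombinant human K18 P301L tau, 15 uM unlabeled with 0.24 uM labeled, pH 7 acetate buffer, 6 hr at 37 C with compound. Fibrils quantified by 30 uM ThT fluorescence after 1 hr ambient incubation.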
TexasRed fluor = Texas Red fluorescence interference in TRb-SRC2 counter-screen | TRb/SRC2 Texas Red total fluorescence interference | Potency, µM (top dose mostly 106 µM), for inactives: at the top dose fluorescence change, negative = quenching | hit rate 0.29% among 280,000 | AID 1479; active = well fitted curve in either direction with a large enough effect; inconclusive = small, poorly fitted or top-dose-only effect
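Human TRb ligand-binding domain at 0.6 uM with 20 nM Texas Red SRC2 peptide in Tris buffer containing 1 uM T3 and 5% DMSO, incubated with compound 5 h at ambient temperature. Total fluorescence (555/632 nm) calculated as parallel + 2 × perpendicular.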
TRb SRC2 PPI = disrupts binding of human TR beta to SRC2; hit rate 0.065% among 280,000; P10828; AID 1469; Potency, µM (titrated, usually from 106 µM), inactives show at the top dose activity change, negative = inhibition, usual class: inhibitors; TRbeta-SRC2 peptide binding, fluorescence polarization; receptor liganded with 1 µM T3;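 also: plate controls were bound peptide for no effect and peptide without receptor for full effect; nearly all actives have a fitted effect of over 50% in size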
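Assay buffer: 20 mM Tris-HCl, 100 mM NaCl, 10% glycerol, 1 mM EDTA, 0.01% NP-40, 1 mM DTT, 1 uM T3, 5% DMSO; TRb LBD 0.6 uM, Texas Red SRC2 20 nM; FP after 5 hr.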
The depositor's hits bear a star; ? = inconclusive; . = no result given; ! = not confirmed by another sample; [ ] = dose if it differs, or a comment. Unless noted, calls follow the shape of the dose curve; as a rule, active = well fitted curve in the direction sought with a large enough effect; inconclusive = small, poorly fitted or top-dose-only effect, or another doubt; inactive = no such curve, though single readings can be large; an effect the other way counts as inactive or inconclusive. Unless noted, % is scaled to controls: 0 for no effect and ±100 for the full control effect; potency is read from the fitted curve at half-maximal effect.

SMILES | Tau FP inhib | Tau fluor cs | Tau fibril ThT | TexasRed fluor | TRb SRC2 PPI
S=C(NNc1ccnc2cc(Cl)ccc12)Nc1ccc(Cl)cc1Cl | ? | 4µM*[quencher] | 4µM* | -4% | 3%
O=c1c(-c2cc(O)c(O)c(O)c2)coc2cc(O)c(O)c(O)c12 | 7.1µM* | ? | 3.5µM* | -9% | 14%
CCc1ccc2occ(CC(=O)Nc3sc4c(c3C(=O)NCCOC)CCCC4)c2c1 | -4% | -4% | 5% | -9% | 0%
C#CCN1C(=O)S/C(=C/C=C/c2ccc(N(C)C)cc2)C1=O | ? | 20% | 1.6µM* | ? | ?
CN(C)S(=O)(=O)c1cccc(NC(=S)Nc2ccc(Cl)cc2Cl)c1 | -15% | -30% | -13% | 2% | 2%
Cc1ccc2nc(/C(C#N)=C\c3ccc([N+](=O)[O-])o3)[nH]c2c1 | ? | 13µM*[quencher] | 8.9µM* | 15% | ?
CCOC(=O)c1ccc(-c2ccc(/C=C(\C#N)c3nc4ccc(C)cc4[nH]3)o2)cc1 | -1% | -18% | -5% | -5% | 3%
O=NCc1ccc([N+](=O)[O-])o1 | . | . | . | -2% | -6%
CCCN(Cc1cccs1)C(=O)Nc1ccc(Br)cc1F | -15% | -5% | -4% | -1% | -8%
COc1cccc(/C=N/NC(=O)c2ccc3nc[nH]c3c2)c1O | -13% | -25% | ? | -9% | -3%
Cc1ccc(Nc2c(-c3c[nH]c4ccccc34)nc3cc(C)ccn23)cc1 | 3% | 11µM*[quencher] | ? | -14% | 3%
Cc1ccc(NC(=O)Nc2ccc3nc(N4CCN(C)CC4)cc(C)c3c2)cc1C | 3% | 4.5µM*[quencher] | 8.9µM* | -18% | -4%
O=C(c1ccc(Cl)cc1)c1ccc(Cl)cc1 | . | . | . | -1%[201 µM] | 0%[201 µM]
COc1ccc(-c2cc(=O)[nH][nH]2)cc1 | ? | -27% | 2.2µM* | -5% | ?
COc1cc(/C=C2/SC(=S)N(CC3CCCO3)C2=O)ccc1O (stereo not given) | 11% | 11µM*[quencher] | 14µM* | 14% | 28%
O=C1CCCC2=C1C1(O)C(=O)c3ccccc3C1(O)O2 (stereo not given) | ? | -15% | 3.5µM* | 1% | -29%
Cc1nc(-c2ccccc2)sc1C(=O)/C=C/c1ccc(Cl)cc1 | 3% | 4% | ? | 2%[53 µM] | -14%[53 µM]
C/C(CCC1CC(C)OC1=O)=N/Nc1nc(-c2ccccc2)cs1 (stereo not given) | ? | ? | 28µM* | -2% | 4%
CCCCCn1c(CN2CCN(c3ccc(OC)cc3)CC2)nc2c1c(=O)[nH]c(=O)n2C | 0% | -23% | -17% | -2% | -6%
Cc1cccc(N=C2NN=C(c3ccccc3F)CS2)c1C | -7% | ? | ? | -3% | 1%
Cc1cccc(N2CC(C)Cn3c2nc2c3c(=O)n(CC(=O)O)c(=O)n2C)c1 (stereo not given) | 2% | -19% | -13% | 10µM*[quencher] | 0%
COc1ccc(N=C2NN=C(c3c(C)[nH]c4ccccc34)CS2)cc1 | -17% | 25µM*[quencher] | ? | -4% | -1%
Cc1ccccc1NC(=O)CSc1ccc(-c2ccco2)nn1 | 4% | -5% | -8% | -4% | 3%
CCc1cccc(NC(=O)C2CCCN2S(=O)(=O)c2ccc3c(c2)n(C)c(=O)c(=O)n3C)c1 (stereo not given) | -2% | -5% | ? | -3% | 7%
O=C(COc1ccccc1)Nc1ccc(S(=O)(=O)Nc2ncccn2)cc1 | -3% | 4% | 3% | 0% | 2%
COc1cc(OC)c(NC(=O)C2CCCN(c3ncnc4c3nc3n4CCCCC3)C2)cc1Cl (stereo not given) | 5% | -14% | ? | 18µM*[quencher] | -8%
CCOC(=O)Cn1cc(C(=O)c2cccs2)c2ccccc21 | -8% | -16% | -4% | 1% | -8%
COc1cccc2c1C(=O)c1c(O)c3c(c(O)c1C2=O)C[C@@](O)(C(=O)CO)C[C@@H]3O[C@H]1C[C@H](N)[C@H](O)[C@H](C)O1 | 25µM* | -6% | 3.2µM* | 100µM*[fluorescent] | 22µM*!
COc1ccc(OC)c(N2C(=O)C(Cl)=C(N3CCCCC3)C2=O)c1 | 16µM* | ? | 13µM* | -5% | 2%
